Screens from PubChem BioAssay.
HIF-2a block: inhibitors of HIF-2a | 786-0 RCC cells HIF-2a reporter, luciferase luminescence, overnight | inhibition, % at 18.8 µM | 0.72% of 360,000 active | AID 624352;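 active = inhibition of the luminescence signal of 40% or more relative to plate controls, in a single-dose primary screen at 18.75 µM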
KKLEB tox: CF airway cell cytotoxicity counter-screen. 0.36% of 360,000 active. KKLEB CF airway cells viability, ATPlite luminescence, overnight; stronger effect = lower value; cells stimulated with P. aeruginosa culture filtrate. activity change (cytotoxicity), % at 5 µM;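 active = corrected activity change at or below -50% at 5 µM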
hiPSC survival: increases survival of single human iPS cells. hiPSC single-cell survival, ATPlite luminescence; 100% = ROCK inhibitor wells, 0% = DMSO. survival enhancement, % at 20 µM. 0.044% of 360,000 active; in the data active = survival enhancement above about 18%;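 note: cells exposed to compounds for 16 hours before the ATP read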
LGR2 antag: inhibitors of bursicon-induced Drosophila LGR2 receptor cAMP signaling; AID 720647; 0.35% of 380,000 active; HEK293 LGR2, CRE-luciferase, bursicon-stimulated, 4 h; inhibition, % at 9.99 µM;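 active = drop in luminescence signal, shown as inhibition above about 50% in the replicate tests, limit read from the data, passing the limit was not always enough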;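 note: agonist challenge used bursicon conditioned medium at about half maximal strength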
TWEAK-Fn14 inh: inhibitors of TWEAK-Fn14 interaction signaling. 2% of 360,000 active. TWEAK-stimulated Fn14 reporter cells, luciferase luminescence, 8 h. inhibition, % at 10 µM; in the data active = inhibition above about 50%
CF NFkB block: inhibitors of cystic fibrosis induced NF-kB; 0.86% of 360,000 active; AID 588850; KKLEB NF-kB-GFP reporter, PAF-induced, GFP fluorescence overnight; inhibition, % at 5 µM;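 active = at least 50% inhibition at 5 µM, scaled per plate between neutral and stimulator controls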;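 note: PAF is a Pseudomonas aeruginosa culture filtrate used as stimulus; plate controls were PAF-stimulated DMSO wells for no effect and unstimulated DMSO wells for full effect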
The depositor's hits bear a star; nt = no result given. This is a sample that favours compounds with a hit; in the whole collection about 2.3% have one here.

SMILES	HIF-2a block	KKLEB tox	hiPSC survival	LGR2 antag	TWEAK-Fn14 inh	CF NFkB block
C(=N\Nc1nc2ccccc2s1)/c1ccc2c(c1)OCO2	-144	-10	-3	nt	36	-9
O=C1C=C(Nc2ccc(F)cc2)c2ccccc2C1=O	-32	-19	0	-42	47	82*
CCN1[C@@H]2c3ccc(-c4cccc(F)c4)c(=O)n3C[C@H]1[C@H](CO)[C@H]2C(=O)NCCCN(C)C	nt	nt	nt	7	nt	nt
Cc1ccc(CNC(=S)Nc2ccc(C)c([N+](=O)[O-])c2)cc1	-21	-9	-1	-4	-11	12
Cc1ccc(C)c(OCCC(=O)OCC(=O)N2CCN(S(=O)(=O)c3ccc(Cl)cc3)CC2)c1	18	0	-1	13	10	37
O=C(C[C@@H]1CC[C@H](NC(=O)C2CCC2)[C@H](CO)O1)NCC1CC1	nt	nt	nt	-3	nt	nt
Cc1ccc(/C=C2\SC(=S)N(CCCC(=O)NNC(=O)c3ccccc3O)C2=O)cc1	91*	-6	0	1	87*	2
Nc1ncnc2c1C1(CCCCC1)Cc1ccccc1-2	-26	12	-1	11	59*	27
N=C1SCC(=O)N1c1ncc(Cc2ccc(F)cc2)s1	-22	5	0	-3	103*	-40
c1csc(CNc2ccc3c(c2)OCCO3)c1	-50	-1	-2	51*	63*	-16
COc1ccc(-c2cc(=O)c3cc(OC)ccc3o2)cc1	-89	-51*	-4	2	65*	-13
CCC(C)NC(=O)c1cc2cc3ccc(OC)cc3nc2s1 (stereo not drawn)	-182	10	-5	nt	51*	-5
Cc1nc2c(ccc3nc(NC(=O)C(c4ccccc4)c4ccccc4)sc32)s1	0	-18	2	-23	75*	1
N#Cc1c(Sc2ncc(C(F)(F)F)cc2Cl)nsc1C/C=N\OCc1ccccc1Br	5	15	0	-14	67*	-20
CCCCC(=O)NC(c1ccc(N(C)C)cc1)c1ccc2cccnc2c1O (stereo not drawn)	5	0	0	12	9	3
COC(=O)C1=C(C)NC2=C(C(=O)CC(c3cccs3)C2)C1c1ccsc1 (stereo not drawn)	22	4	2	nt	29	28
COc1ccc(NS(=O)(=O)c2cc(NC(=O)c3cncc(Br)c3)ccc2OC)cc1	15	-11	0	-1	52*	31
CNc1ccc(/C=C(\C#N)c2ccccn2)cc1[N+](=O)[O-]	-328	-10	-1	-20	-58	-18
Cc1ccc(-n2cnc3cc(NCc4cccs4)ccc32)cc1	-132	-9	-2	nt	42	8
CO[C@@H]1CN(C)C(=O)c2ccc(NS(=O)(=O)c3ccc(F)cc3)cc2OC[C@@H](C)NC[C@@H]1C	nt	nt	nt	10	nt	nt
COc1cccc(-n2cnc3scc(-c4cccs4)c3c2=O)c1	18	-18	17	-24	29	24
CCOC(=O)/C(=C\Nc1ccccc1C(F)(F)F)Sc1ncc(C(F)(F)F)cc1Cl	11	0	-3	8	12	-9
O=S(=O)(Nc1cc2nc3ccccc3nc2n1Cc1ccccc1)c1ccc(Cl)cc1	-6	-10	-1	nt	96*	52*
CCCC(=O)Nc1ccc2c(c1)C(=O)N(C)[C@H]1CC[C@@H](CC(=O)N3CCc4ccccc4C3)O[C@@H]1CO2	nt	nt	nt	1	nt	nt
Cc1sc2nc(SCC(=O)Nc3c(C)n(C)n(-c4ccccc4)c3=O)n(C)c(=O)c2c1C	17	2	-4	nt	58*	-3
CCc1ccc(OCc2ccc(C(=O)O)o2)cc1	36	9	-1	-121	54*	-11
COc1cccc(-n2c(SCC(=O)N3CCc4ccccc43)nnc2-c2c[nH]c3ccccc23)c1	4	-58*	-2	nt	-42	60*
